Assay outcomes deposited in PubChem by National Center for Advancing Translational Sciences (NCATS).
TDP1 cell CPT – DT40-hTDP1 cell growth loss with CPT; chicken DT40 Tdp1-/-;hTDP1 cells + 20 nM CPT, ATP luminescence, 48 h; Potency, µM (highest dose often 46.2 µM), without a hit: at the highest dose activity change, negative = growth inhibition, most hits filed as inhibitors; 420,000 tested, 12% active; AID 686979; also: potency is read from the fitted curve at half-maximal effect; nearly all actives have a fitted effect of over 55% in size
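Chicken DT40 Tdp1-/- cells complemented with human TDP1, 400 cells/well, exposed to compounds plus 20 nM camptothecin for at least 48 h at 37 C; viability read as ATP content by CellTiter-Glo luminescence.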
IL1B secr inh – blocks inflammasome-driven IL-1 beta release | THP-1 LPS/ATP IL-1B secretion, AlphaLISA, 16 h; hits give low values | activity change, % at 57.5 µM | 360,000 tested, 4.7% active; in the data active = activity change below about -50%; inconclusive = mostly about -30% to -49%
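THP-1 cells pretreated 1 hr with compounds (up to 57.5 uM final), then stimulated with LPS (250 ng/mL final) plus ATP (1.25 mM final); secreted IL-1B measured by AlphaLISA after 16 hr, decreased signal indicating inhibition.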
LDHA inh – inhibitors of human lactate dehydrogenase A; P00338; 480,000 tested, 0.15% active; activity change, % (values are at about 110 or 230 µM); purified LDHA, NADH/diaphorase-resazurin fluorescence; hits give low values; in the data active = activity change below about -30%; inconclusive = mostly about -25% to -30%;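 also: plate controls were DMSO wells for no effect and wells without enzyme for full effect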
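Human LDH5 at 2 nM final in Tris HCl pH 7.4 with 0.06 mM NADH and 0.2 mM pyruvate, reacted 5 minutes at room temperature. Remaining NADH coupled via diaphorase/resazurin; resorufin fluorescence read at 0 and 20 minutes, normalized to enzyme-free and DMSO wells.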
VP16 counter – Gal4-VP16 reporter inhibition counter-screen. Drosophila S2 Gal4-VP16 UAS-luciferase, luminescence, 20 h. Potency, µM (top dose mostly 53.6 µM), for the others: at the top dose activity, negative = inhibition, actives largely listed as inhibitors. 310,000 tested, 3.5% active;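 also: Gal4-VP16 expression switched on by copper sulfate through the metallothionein promoter; potency is read from the fitted curve at half-maximal effect; nearly all actives have a fitted effect of over 50% in size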
TDP1 cell noCPT – qHTS for Inhibitors of human tyrosyl-DNA phosphodiesterase 1 (TDP1): qHTS in cells in absence of CPT; DT40 Tdp1-/- hTDP1 cells, no CPT, ATP luminescence, 48 h; Potency, µM (doses to about 46.2 µM), for inactives: at the top dose activity change, negative = growth inhibition, most hits filed as inhibitors; 420,000 tested, 15% active; AID 686978, 2013; also: potency is read from the fitted curve at half-maximal effect; nearly all actives have a fitted effect of over 55% in size
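Seeded 400 DT40-hTDP1 cells/well (vehicle DMSO, no 20 nM CPT); pinned compounds; ≥48 hr at 37 °C; CellTiter-Glo luminescence as viability measure.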
RORgamma inh – blocks mouse ROR gamma transcriptional activity; Drosophila S2 Gal4-RORgamma UAS-luciferase reporter, 20 h; Potency, µM (highest dose often 53.6 µM), for the others: at the highest dose activity change, negative = inhibition, most hits filed as inhibitors; 310,000 tested, 5.4% active; also: potency is read from the fitted curve at half-maximal effect; nearly all actives have a fitted effect of over 60% in size
Target sequence (P51450 whole entry, looked up, the tested form may be a part): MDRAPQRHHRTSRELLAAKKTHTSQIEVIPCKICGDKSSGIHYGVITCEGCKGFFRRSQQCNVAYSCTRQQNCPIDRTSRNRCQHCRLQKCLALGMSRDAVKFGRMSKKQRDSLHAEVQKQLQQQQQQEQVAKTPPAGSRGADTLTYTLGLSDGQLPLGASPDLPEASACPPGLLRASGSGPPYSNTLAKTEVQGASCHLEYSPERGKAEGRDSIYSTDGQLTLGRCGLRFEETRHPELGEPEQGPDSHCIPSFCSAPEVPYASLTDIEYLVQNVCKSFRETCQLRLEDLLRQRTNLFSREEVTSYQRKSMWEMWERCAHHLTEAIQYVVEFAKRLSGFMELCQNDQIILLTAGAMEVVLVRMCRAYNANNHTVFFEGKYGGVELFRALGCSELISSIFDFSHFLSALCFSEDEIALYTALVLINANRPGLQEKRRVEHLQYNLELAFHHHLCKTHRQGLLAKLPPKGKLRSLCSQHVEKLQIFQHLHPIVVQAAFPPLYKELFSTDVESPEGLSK
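Drosophila Schneider cells stably carrying a metallothionein-driven Gal4 DBD–ROR gamma fusion and a UAS-Photinus luciferase reporter were exposed to compound for 1 hr, then induced with copper sulfate (700 uM final) for 20 hr at ambient temperature before luminescence reading.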
An asterisk follows results filed as active; ? = inconclusive; . = not tested or not shown; [ ] = dose if it differs, or a comment. The list is not random: actives were taken first. Their share in the collection is about 18%. Unless noted, calls follow the shape of the dose curve; as a rule, active = well fitted curve in the direction sought with a large enough effect; inconclusive = small, poorly fitted or top-dose-only effect, or another doubt; inactive = no such curve, though single readings can be large; an effect the other way counts as inactive or inconclusive. Unless noted, % is scaled to controls: 0 for no effect and ±100 for the full control effect.

SMILES | TDP1 cell CPT | IL1B secr inh | LDHA inh | VP16 counter | TDP1 cell noCPT | RORgamma inh
CSCCC(NC(=O)CCNC(=O)c1ccccc1)c1nnc2ccccn12 (stereo unspecified) | . | . | -7 | . | . | .
CCOC(=O)c1c(NC(=O)COc2ccccc2)sc(C(C)=O)c1C | . | . | 1 | . | . | .
CCOC(=O)C(C(=O)Nc1cccc(C)n1)C1CCCCC1 (stereo unspecified) | ? | 0 | 0 | 9% | ? | -5%
O=C(N/N=C/c1cc([N+](=O)[O-])cc(Br)c1O)C12CC3CCC(CC(C3)C1)C2 | ? | 0 | -4 | 4µM* | 23µM* | 5µM*
Cc1cc(F)ccc1S(=O)(=O)N(C(=O)c1ccncc1)c1ccc(OC(=O)c2ccncc2)cc1 | 23µM* | -27 | -5 | 6% | 15µM* | -16%
CCc1ccc(S(=O)(=O)O)cc1 | -7% | . | . | -10% | -16% | -1%
CCOC(=O)C1(Cc2cccc(F)c2)CCN(Cc2c(C)nn(CC)c2C)CC1 | 23µM* | 0 | -1 | -24% | ? | ?
COc1ccccc1CNC(=O)CCc1c(C)nn(-c2ccc(N3CCCCC3)nn2)c1C | ? | . | 2 | . | 26µM* | .
CCCNC(=O)Cn1c(=O)/c(=C/c2ccc(-c3cccc([N+](=O)[O-])c3)o2)s/c1=C\C(=O)C(C)(C)C | ? | 25 | -7 | . | ? | .
Cc1noc(C)c1COc1cccc(C(=O)OCC(=O)N2CC(=O)Nc3ccccc32)c1 | 0.58µM* | 83 | -3 | 3% | 0.65µM* | -43%
COC(=O)c1cn(-c2ccccc2)nc1-c1ccc(OC)c(OC)c1 | -2% | 11 | 1 | -10% | ? | 11%
CC(=O)c1cccc(S(=O)(=O)N2CCCC(c3nc4c(nnn4Cc4ccc(C)cc4)c(=O)[nH]3)C2)c1 (stereo unspecified) | ? | -55* | -9 | -15% | -28% | 14%
CC(=O)Nc1ccc(S(=O)(=O)NCCSCc2cccc(Cl)c2)cc1 | ? | -16 | 1 | -2% | ? | 6%[10 µM]
COc1ccccc1NS(=O)(=O)c1ccc(-c2cc(C)no2)s1 | 7.3µM* | 56 | -16 | -16% | 7.3µM* | 21%
COc1ccc2[nH]cc(/C=C/c3cc[n+](C)cc3)c2c1 | ? | 20 | 8 | 4% | 5.2µM* | 14%
CCN(Cc1cc2cc(C)ccc2[nH]c1=O)S(C)(=O)=O | . | . | 3 | . | . | .
Cc1ccc2c(COC(=O)COc3ccc(Br)cc3)cc(=O)oc2c1 | . | . | 10 | . | . | .
Cc1oc2cc(OCC(N)=O)ccc2c(=O)c1Oc1ccc(C(C)C)cc1 | . | . | 1 | . | . | .
COc1ccc(NC(C)C(=O)N/N=C/c2cc(Br)ccc2OC)cc1 (stereo unspecified) | -4% | -22 | 0 | -5% | -6% | 0%
CC1CCCCN1CCNC(=O)c1ccc2c(c1)N(Cc1cccc(Cl)c1)C(=O)c1ccccc1S2(=O)=O (stereo unspecified) | ? | ? | -10 | . | ? | .
NNc1nc2c(-c3ccc(Cl)cc3)nnn2c2ccccc12 | 10µM* | 2 | 0 | -10% | ? | ?
CCCC(C)(NC(=O)OCc1ccccc1)C(=O)O (stereo unspecified) | . | . | 4 | . | . | .
CC(C)NC(=O)c1cccc2c1CCCN2CC(=O)NC(N)=O | . | . | 12 | . | . | .
Cc1ccc(S(=O)(=O)N2CCN(c3nc(-c4cncn4C)nc4ccccc34)CC2)cc1 | 20µM* | . | -2 | . | ? | .
Cc1ccc(S(=O)(=O)N2CCN(C(=O)c3cc(-c4cccs4)nn3-c3ccccc3)CC2)cc1 | 13µM* | 0 | -1 | . | 18µM* | .
CC(=O)N1CCN(Cc2nc3cc([N+](=O)[O-])ccc3n2C)CC1 | 6.5µM* | 7 | 1 | 8% | ? | 1%
